This passage reports outcome results from PubChem BioAssay AID602455 (Southern Research Specialized Biocontainment Screening …, 2012).

Potency and affinity values are given separately. Calls of active or inactive are those of the source. Where a call stands in place of a potency, no number is given. How the calls were made is not given here.

The nature of this experiment: CPE inhibition in VEEV TC 83 infected cells, confirmatory screen (AID 602455). To be noted: series mostly up to 50 µM.
Consider `O=C(Nc1nc2c(s1)CCCC2)c1cccs1`, for which the call was inactive.
Consider `O=C(Cc1cccs1)Nc1nc2ccccc2s1`, for which the result was inactive.
Consider `O=C(Cc1cccs1)Nc1nccs1`, for which the result was inactive.
